NTR1 agonist: activates human neurotensin receptor 1; 0.17% of 330,000 active; activation, % at 20 µM; NTR1-U2OS beta-arrestin-GFP spot imaging, agonist mode; P30989;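 active = activation at or above 40% of the spot to cytoplasm intensity ratio, with at least 20 cells analyzed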
Target sequence (P30989 whole entry, looked up): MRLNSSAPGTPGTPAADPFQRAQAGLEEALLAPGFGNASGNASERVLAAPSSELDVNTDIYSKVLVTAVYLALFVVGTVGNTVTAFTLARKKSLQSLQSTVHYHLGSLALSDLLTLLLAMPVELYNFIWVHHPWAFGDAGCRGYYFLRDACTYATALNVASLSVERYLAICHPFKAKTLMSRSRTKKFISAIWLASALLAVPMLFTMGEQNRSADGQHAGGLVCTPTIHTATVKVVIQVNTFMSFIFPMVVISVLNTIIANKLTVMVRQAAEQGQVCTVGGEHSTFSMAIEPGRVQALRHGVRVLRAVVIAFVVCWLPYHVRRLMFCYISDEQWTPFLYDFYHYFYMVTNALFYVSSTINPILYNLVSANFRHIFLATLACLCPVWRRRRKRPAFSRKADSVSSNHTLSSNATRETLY
HIF activator: HIF pathway transcriptional activation. U2OS HRE-luciferase reporter, luminescence; normalized: DMSO 0%, desferrioxamine 100%. activation, % at 7.5 µM (by protocol). 0.32% of 300,000 active. AID 1910;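 active = mean activation of at least 10% of the iron chelator positive control signal, with at least half of replicates also reaching 10%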
Platelet DG rel: platelet dense granule release activity; inhibition, %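 (compounds screened at 7.5 µM in platelet-rich plasma)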; human platelet-rich plasma, SFLLRN dense granule ATP release, luminescence; 0.22% of 300,000 active;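 active = mean replicate score, as percent of positive control, at or above 50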
NTR1 ag confirm: confirmation of agonists of human NTR1; AID 504550; 38% of 480 active; NTR1-U2OS beta-arrestin-GFP translocation imaging; activation, % at 20 µM; shares compounds with NTR1 agonist;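 active = mean activation at 20 µM of at least 40%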
Of the large screens only hits and unclear results are named; the others gave an inactive call (follow-up assays come after a bar, where shown). This is a sample that favours compounds with a hit; in the whole collection about 0.63% have one here.

Cc1cccc2sc(NNC(=O)c3ccc(S(=O)(=O)N4CCCC(C)C4)cc3)nc12 (stereo not given)	none (no result: NTR1 agonist)
CCNC(=S)N(CCc1ccc(OC)c(OC)c1)Cc1cc2cc(OC)ccc2[nH]c1=O	none
CCCN(CC1CC1)C(=S)NC(=O)C1CC1	none
O=C(Nc1ccc(-c2noc(CCc3ccccc3)n2)cc1)c1cccnc1	NTR1 agonist 67 | NTR1 ag confirm inactive
C/C(CC(=O)NC(C)C)=N\NC(=O)C(c1ccccc1)c1ccccc1	none
CCOC(=O)c1c(NC(=O)COc2ncnc3sccc23)sc2c1CCC2	none
COc1cc(OC)c2c(c1)C(=O)OC2	none
CCC(C)OC(=O)C1=C(C)OC23OC(N)=C(C#N)C12C(=O)c1ccccc13 (stereo not given)	Platelet DG rel 50.4
C=CCn1c(N2CCOCC2)nc2c1c(=O)[nH]c(=O)n2C	none
Cc1cccc(OCC(=O)NCC(=O)N/N=C/c2ccc(O)cc2O)c1	NTR1 agonist 40 | NTR1 ag confirm inactive
COc1ccc(C(=O)NCCn2cc(SCC(=O)Nc3nnc(C)s3)c3ccccc32)cc1	none
N#Cc1cccc(NC(=O)CCNC(=O)c2ccccc2Cl)c1	none
O=C(CCSc1nc2ccccc2s1)N/N=C/c1c(O)ccc2ccccc12	HIF activator 11
CCOC(=O)C1CCN(C(=O)c2ccc3c(c2)NC(=O)/C(=C\c2ccc(C)cc2)S3)CC1	none
CC1=NNC(=O)/C1=C\c1cn(-c2ccccc2)nc1-c1cccs1	NTR1 agonist 83.4 | NTR1 ag confirm 95.6
O=C(c1ccc(Cl)cc1)N1CCn2c1nc1ccccc12	none
Cc1ccc(-c2nc3cccnc3o2)cc1NC(=O)COc1ccc(C(C)(C)C)cc1	NTR1 agonist 61.6 | NTR1 ag confirm inactive
N=c1c(C(=O)NCCc2ccccc2)cc2c(=O)n3ccccc3nc2n1Cc1ccco1	NTR1 agonist 43.4 | NTR1 ag confirm inactive
COCc1cc(C)nc(SCC[N+](C)(C)CC(=O)Nc2cccc(C(F)(F)F)c2)c1C#N	none
CCn1c(C(=O)NCCCc2ccccc2)cc2sccc21	none
COc1ccc(CNC(=O)c2ccc3c(=O)n(CCCN4CCCC4=O)c(=S)[nH]c3c2)cc1	none
O=C(CNC(=O)c1ccco1)OCC(=O)c1ccc(Cl)cc1	none
COc1ccc(OC)c(NC(=O)COC(=O)c2c3c(nc4ccccc24)CCCC3)c1	NTR1 agonist 41 | NTR1 ag confirm inactive
COc1cccc(OC)c1C(=O)NC(=S)Nc1cccc(NC(=O)c2ccco2)c1	none
Cc1ccc(NC(=O)CCc2c(C)[nH]c(=O)c(C#N)c2C)cc1	none
COc1ccc(-n2c(C)c([N+](=O)[O-])c3ccc(O)c(CN(C)C)c32)cc1	none
O=C(CSc1nnc2c3ccccc3c3ccccc3c2n1)Nc1ccccc1F	Platelet DG rel 55
CC(OC(=O)c1oc2ccccc2c1COc1ccccc1)C(N)=O (stereo not given)	none
COc1ccc(C(=O)NCC(=O)NCC(=O)OCC(=O)c2ccc(Br)cc2)cc1	none
CCCCNC(=O)c1cc2nc(-c3ccccc3)cc(C(F)(F)F)n2n1	none
CCOC(=O)c1oc2cc(O)ccc2c(=O)c1-c1ccc(OC)cc1	none
Nc1nc(F)nc2c1ncn2[C@@H]1O[C@H](CO)[C@@H](O)[C@@H]1O	none
Cc1ccc(C)c(SCC(=O)Nc2cc(S(=O)(=O)N3CCOCC3)ccc2C)c1	none (no result: HIF activator, Platelet DG rel)
COc1ccccc1Sc1nc(-c2ccccn2)ncc1OC	none
COc1ccc(C(=O)O/N=C(\C)c2nccs2)cc1	none
CCOP(=O)(c1ccc(N(C)C)cc1)C(O)c1ccccc1 (stereo not given)	none
O=C1C(=O)c2ccccc2C(O)=C1c1cccc([N+](=O)[O-])c1	HIF activator 23
O=C1c2[nH]nc(-c3ccccc3O)c2C(c2cccc(Cl)c2)N1Cc1ccco1 (stereo not given)	NTR1 agonist 46 | NTR1 ag confirm inactive
O=C(O)CCCCCNS(=O)(=O)/C=C/c1ccccc1	none
CCOC(=O)C1CCCN(C(=O)c2ccc3nc(-c4ccc(OC)c(OC)c4)c(-c4ccc(OC)c(OC)c4)nc3c2)C1 (stereo not given)	none
Clc1cccc(CN2CCc3c([nH]c4ccccc34)C2)c1	none
CSc1ncccc1C(=O)OCc1ccc(C#N)cc1	none
O=C(CCN1CCOCC1)c1ccc(Cl)cc1	none
COc1cccc(/C=N/NC(=O)C(c2ccncc2)N2CCOCC2)c1 (stereo not given)	none
CCOc1cccc(/C=C/c2ccc3cccc(O)c3n2)c1OC	NTR1 agonist 78.7 | NTR1 ag confirm inactive
O=CC1=C(c2ccccc2)Oc2ccccc2O1	NTR1 agonist 44 | NTR1 ag confirm 62
CCOC(=O)Cc1nn(C)c(=O)c2ccccc12	none
CSc1nc(N)nc2c1ncn2CC(=O)NCC1CCCO1 (stereo not given)	none (no result: HIF activator, Platelet DG rel)
Cc1ccc(OC(F)F)c(NC(=O)Nc2cccc(C(F)(F)F)c2)c1	NTR1 agonist 42.7 | NTR1 ag confirm inactive
CCn1c(SCc2ccc(Cl)cc2Cl)nc2nc3c(cc2c1=O)CCCC3	NTR1 agonist 43.9 | NTR1 ag confirm inactive
CCc1ccc(NC(=O)COc2ccc(/C=C(/C#N)c3nc4ccccc4[nH]3)cc2OC)cc1	NTR1 agonist 52 | NTR1 ag confirm inactive
CN(C(=O)COC(=O)/C=C/c1cn(-c2ccccc2)nc1-c1ccc2c(c1)OCCO2)C1CCS(=O)(=O)C1 (stereo not given)	none
CCOC(=O)c1sc(-c2ccccc2)nc1C	none
O=C(CC(c1ccccc1)c1cc(Br)ccc1O)NCCN1CCOCC1 (stereo not given)	NTR1 agonist 43.4 | NTR1 ag confirm inactive
O=C(COC(=O)c1cccc(Cl)c1)Nc1cc(Cl)ccc1Oc1ccccc1	none
COc1ccc(/C=C\C(=O)NCC(=O)N/N=C/c2ccc(O)cc2O)cc1	none
c1ccc(C(c2ccccc2)N2CCN(c3nc4ccccc4n4cnnc34)CC2)cc1	NTR1 agonist 41.8 | NTR1 ag confirm 49.6
COc1ccc(-c2cc(C)no2)cc1S(=O)(=O)N1CCN(C(=O)c2ccco2)CC1	none
Clc1ccc(CN2CCc3c([nH]c4ccccc34)C2)cc1Cl	NTR1 agonist 65.1 | NTR1 ag confirm inactive
Cc1ccnc(NS(=O)(=O)c2ccc(N3C(=O)C4CCCCC4C3=O)cc2)n1 (stereo not given)	none
CC1=C(C(=O)OCC(C)C)[C@]23C(=O)c4ccccc4[C@@]2(O1)OC(N)=C3C#N	none
Cc1ccc(C(=O)Nc2cccnc2)cc1[N+](=O)[O-]	none
CC(C)(C)C1CCc2c(sc(NC(=O)CSc3ncn[nH]3)c2C#N)C1 (stereo not given)	NTR1 agonist 41.3 | NTR1 ag confirm inactive
CN(CC(=O)Nc1ccccc1Br)C(=O)C(Cc1ccccc1)NC(=O)c1ccccc1 (stereo not given)	Platelet DG rel 59
CCN(CC)S(=O)(=O)c1cccc2nsnc12	none
CC(C)Nc1ccc(Nc2ccnc3cc4ccccc4cc23)cc1	NTR1 agonist 51.2 | NTR1 ag confirm 84.8
Cc1ccc(CNC(=O)CN(c2cccc([N+](=O)[O-])c2)S(=O)(=O)c2ccccc2)cc1	none
CC(=O)Nc1cccc(C(=O)/C=C/c2ccc(Br)cc2)c1	NTR1 agonist 47.6 | NTR1 ag confirm 72.6
Cc1ccccc1/C=N/Nc1nc2ccccc2[nH]1	none
CC(Oc1ccccc1)C(=O)N1CCN(c2ccc(N3CCCCCC3)nn2)CC1 (stereo not given)	none

Screens from PubChem BioAssay.
